Sampled rows, rich in hits. Any-hit rate of the full collection: about 7.3%.
p53 reactivator: re-activators of mutant p53; H1299 p53-A138V BP100-luciferase reporter, luminescence, 24 h; Potency, µM (series often up to 92.2 µM), for inactives: at the top dose activity change, positive = activation, hits mostly activators; 320,000 tested, 0.063% active; AID 504706; note: % of control where 0% means no effect; nearly all actives have a fitted effect of over 45% in size
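H1299 (p53-null), stable ts p53-A138V + BP100-Luc; 1000 cells/well, Opti-MEM/10% FBS; cpd 4 pt, 1:5; 24 h, 37 deg C, 5% CO2; detection reagent 10 min RT; luminescence.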
Rab9 promoter act: activates the Rab9 promoter | Potency, µM (top dose mostly 9.22 µM), for the others: at the top dose activation, negative = inhibition, hits mostly activators | Huh7 Rab9 promoter-luciferase reporter, luminescence, 24 h | AID 485297 | 320,000 tested, 2.8% active; note: % of control where 0% means no effect; nearly all actives have a fitted effect of over 60% in size
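Measured in stably transfected Huh7 cells bearing a Rab9 promoter–luciferase construct: 24 h compound treatment at 37 °C, followed by luminescence detection.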
FLuc counter: inhibits or activates purified firefly luciferase, miR-21 counter-screen | AID 588342 | purified FLuc, Km substrates, luminescence inhibition | Potency, µM (titrated, usually from 57.5 µM), without a hit: at the top dose activity change, negative = inhibition, actives largely listed as inhibitors | 360,000 tested, 6.9% active;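 note: plate controls were vehicle for no effect and reference inhibitor for full effect; nearly all actives have a fitted effect of over 55% in size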
Target sequence (P08659 whole entry, looked up): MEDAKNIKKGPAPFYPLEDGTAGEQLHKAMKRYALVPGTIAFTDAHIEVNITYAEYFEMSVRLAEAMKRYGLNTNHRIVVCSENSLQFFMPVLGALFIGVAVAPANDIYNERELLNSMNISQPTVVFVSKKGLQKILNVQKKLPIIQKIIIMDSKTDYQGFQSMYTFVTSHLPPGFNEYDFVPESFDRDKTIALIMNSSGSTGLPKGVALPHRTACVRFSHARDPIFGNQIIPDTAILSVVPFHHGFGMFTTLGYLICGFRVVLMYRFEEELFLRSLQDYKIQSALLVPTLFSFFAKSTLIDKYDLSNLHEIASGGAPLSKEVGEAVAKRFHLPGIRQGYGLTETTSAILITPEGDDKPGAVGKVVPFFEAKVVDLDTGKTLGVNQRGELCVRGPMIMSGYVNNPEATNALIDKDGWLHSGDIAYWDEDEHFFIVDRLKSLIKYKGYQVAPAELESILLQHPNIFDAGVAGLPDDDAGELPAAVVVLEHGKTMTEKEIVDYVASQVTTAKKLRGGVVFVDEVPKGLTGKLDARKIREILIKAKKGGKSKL
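Biochemical qHTS of compounds, final roughly 60 µM downward over six points, against 10 nM purified firefly luciferase using Km concentrations of substrates (10 uM D-luciferin, 10 uM ATP) in Tris acetate pH 7.5 buffer; luminescence output.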
SMN2 splice up: SMN2 splice variant enhancement; HEK293 SMN2-luciferase splicing reporter, luminescence, 30-36 h; Potency, µM (titrated, usually from 46.1 µM), without a hit: at the highest dose activity change, positive = activation, actives largely listed as activators; 210,000 tested, 2.8% active; AID 1458; note: % of control where 0% means no effect; nearly all actives have a fitted effect of over 55% in size
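qHTS luciferase splicing reporter: luminescence rises when SMN2 exon 7 is included in transfected HEK293 cells. Compound exposure lasted 30-36 h at 37C, with 4.5 mM final sodium butyrate as control, followed by a ONE-Glo read.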
NPC1 promoter act: activates the NPC1 promoter; Huh7 NPC1 promoter luciferase reporter, 24 h; Potency, µM (doses to about 9.22 µM), without a hit: top-dose activation, actives largely listed as activators; 320,000 tested, 2.4% active; AID 485313; note: % of control where 0% means no effect; nearly all actives have a fitted effect of over 60% in size
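Huh7 cells stably carrying NPC1 promoter–luciferase, plated in Opti-MEM with 10% FBS for 2 h, were exposed to compound in DMSO for 24 h at 37 °C; luciferase reagent was added for 10 min and luminescence read.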
ELG1 genotoxic: inducers of genotoxicity in HEK293T ELG1-luciferase cells. HEK293T ELG1-luciferase reporter, luminescence, 16 h. Potency, µM (titrated, usually from 46 µM), without a hit: at the top dose activity change, positive = activation, usual class: activators. 330,000 tested, 1.3% active. AID 504466; note: % of control where 0% means no effect; nearly all actives have a fitted effect of over 60% in size
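Screening used a luciferase reporter fused to human ELG1 in HEK293T cells. Luminescence was read on a CCD plate imager after 16 hr exposure and 30 min ONE-Glo incubation.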
Numbers without * were called inactive; ? = inconclusive; · = no result shown; [ ] = another dose, or the depositor's remark. Calls come from the whole dose curve; as a rule, active = well fitted curve in the direction sought with a large enough effect; inconclusive = small, poorly fitted or top-dose-only effect, or another doubt; inactive = no such curve, though single readings can be large; an effect the other way counts as inactive or inconclusive. Potency is the fitted concentration of half-maximal effect.

SMILES	p53 reactivator	Rab9 promoter act	FLuc counter	SMN2 splice up	NPC1 promoter act	ELG1 genotoxic
O=C(NCCc1ccccc1)c1cccc(Br)c1	3.3%	2µM*	21.3µM*	·	3.55µM*	?
COc1ccc(-c2nn(-c3ccccc3)cc2/C=N/Nc2cccc(C(=O)O)c2)cc1	0.3%	?	10.7µM*	25.3%	?	?
COc1ccc(/C=C(\C#N)c2nc3ccccc3c(=O)[nH]2)cc1OC	·	·	-5.6%	-7.0%	·	·
CN(C(=O)c1cc(-c2ccccc2)on1)C1CCCCC1	?	2.82µM*	8.49µM*	·	1.26µM*	?
O=C(Cc1cccs1)Nc1nnc(SCc2ccc(Br)cc2)s1	-1.7%	-1.1%	16.9µM*	-3.0%	-1.0%	3.4%
Cc1ccc(-c2ccc(/C=N/NC(N)=S)o2)cc1	?	?	6.75µM*	·	?	12.5%
CCCN1C(=O)S/C(=C\c2ccc(N3CCOCC3)cc2C)C1=O	?	2.24µM*	5.36µM*	3.9%	2µM*	?
Cc1ccc(CNC(=O)Nc2ccccc2)c(C)c1	?	3.16µM*	2.69µM*	·	2.51µM*	18.3µM*
Cc1ccc(OCc2ccc(C(=O)Nc3nccs3)o2)cc1C	-1.7%	?	16.9µM*	31.9%	?	-1.0%
CCCOc1ccc(C(=O)Nc2cc(-c3nc4cc(C)cc(C)c4o3)ccc2C)cc1	·	·	-5.1%	0.8%	·	·
CCOc1ccc(NC(=O)CCc2c(C)nc3cc(-c4ccc(Cl)cc4)nn3c2C)cc1	·	·	6.75µM*	-16.9%	·	·
CC(=O)Nc1ccc(NC(=O)C(Cc2ccccc2)NS(=O)(=O)c2ccc3c(c2)oc(=O)n3C)cc1 (configuration not stated)	·	·	0.7%	-4.9%	·	·
COc1cc2c(cc1OC)-c1cc(Nc3cccc(F)c3)nc(=O)n1CC2	-0.2%	5.3%	?	·	-4.9%	9.2%
COc1ccc(C(=O)Nc2cc(C(C)=O)c(/C=C/N(C)C)oc2=O)cc1	8.2%	4.3%	?	-5.1%	-2.9%	-0.3%
CCOc1cc(/C=N/Nc2nc(-c3cccs3)c(NC(C)=O)s2)ccc1O	7.0%	1.1%	26.9µM*	·	-0.8%	0.8%
CCOc1ccc(CCNC(=O)c2sc3ncccc3c2-n2cccc2)cc1OCC	·	·	-5.6%	·	·	·
CCc1ccc(C(=O)O)cc1	1.7%	-3.9%	3.9%	·	-2.7%	-0.6%
CN(C)c1ccc(/C=N\NC(=S)SCN2C(=O)C3CCC(C)(C2=O)C3(C)C)cc1 (configuration not stated)	?	10.1%	8.49µM*	-8.4%	4.1%	1.0%
CN1c2ccsc2C(O)=C(C(=O)Nc2ccccc2)S1(=O)=O	-0.8%	2.8%	15.1µM*	18.3%	-0.2%	0.2%
NC(N)=N/N=C\c1ccc(O)c(C(=O)O)c1	·	·	·	2.8%[9.22 µM]	·	·
COc1ccc(NC(=O)CSc2nccn2Cc2ccco2)c(OC)c1	7.5%	?	19µM*	·	21.1%	?
Cc1c(C(=S)Nc2ccccc2)cnn1-c1ccc([N+](=O)[O-])cc1	-19.1%	-3.6%	-10.9%	-7.9%	-1.3%	-3.5%
CCOC(=O)COc1ccc(/C=C2/C(=O)NN(c3ccc(F)cc3)C2=O)cc1OC	-5.1%	-0.3%	?	·	-2.9%	7.9%
O=c1c(-c2ccc3c(c2)OCCO3)coc2cc(O)cc(O)c12	?	?	4.78µM*	6.31µM*	1.78µM*	2.51µM*
O=C1NN(c2cccc(Br)c2)C(=O)/C1=C/c1cccs1	-3.1%	4.9%	9.53µM*	·	-1.5%	-0.7%
SMILES	p53 reactivator	Rab9 promoter act	FLuc counter	SMN2 splice up	NPC1 promoter act	ELG1 genotoxic
CC(=O)Nc1sc(N/N=C\c2ccccc2Cl)nc1-c1cccs1	-21.3%	13.1%	-17.8%	-20.4%	3.8%	?
O=C(Nc1cc(C(=O)Nc2ccccc2C(=O)O)cc(C(=O)Nc2ccccc2C(=O)O)c1)c1ccccc1	-1.3%	-3.1%	3.4%	·	0.0%	23.0%
COc1ccc(OCc2cccc(C(=O)O)c2)cc1	-24.6%	1µM*	0.0301µM*	0.0398µM*	0.0006µM*	·
COc1ccc(C(=O)Cc2cc(OC)c(OC)cc2[N+](=O)[O-])cc1	7.2%	?	9.53µM*	?	?	14.7%
CCOC(=O)c1cn2nc(N3CCCC3)ccc2n1	-10.0%	0.316µM*	2.13µM*	·	0.501µM*	?
O=C(/C=C/c1ccccc1O)c1ccc(Cl)cc1	?	25.2%	3.38µM*	·	-0.5%	10.3%
NC(=NCc1ccco1)NC(=O)c1ccc(Cl)cc1	29.5%	?	16.9µM*	·	?	?
O=C(NCCCN1CCN(c2ccccc2F)CC1)c1ccc2nc(N3CCCCC3)sc2c1	·	·	?	5.62µM*	·	·
CC(/C=N/NC(=O)c1c(Br)cnn1C)=C\c1ccccc1	20.1%	16.8%	16.9µM*	13.6%	23.0%	7.8%
CC1(C)CC23C(=O)CCC(O)C2(C)CCC13 (configuration not stated)	·	·	·	1.6%	·	·
CCCCn1c(/N=C/c2ccc3c(c2)OCO3)nc2ccccc21	-0.2%	1.6%	8.49µM*	18.2%	-3.4%	-2.6%
CCCSCCCNC(=O)C1CCN(c2nn3cc(-c4ccc(F)cc4)nc3s2)CC1	·	·	-6.5%	·	·	·
COCCNc1nnc(SCC(=O)Nc2nnc(-c3ccccc3)o2)s1	1.0%	-5.4%	19µM*	·	-0.8%	12.2%
COc1ccccc1CCn1c(=O)c(C)nc2cncnc21	·	·	·	2.9%	·	·
COc1ccc(-c2cn3nc4c(nc3n2)CCCC4)cc1	15.1%	0.355µM*	0.536µM*	?	0.447µM*	?
COCC(=O)Nc1ccc(Br)cc1C	4.8%	-2.7%	6.1%	-2.5%	-1.0%	2.7%

Bioassay records as filed in PubChem BioAssay.
